Results as given in the supplement of paper PMC10849652.
About 8,800 targets were measured; listed, in parts, are those with a hit and a random draw of the rest. About 0.5% of all pairs of compound and target were hits.

Key:
Assay in all cases: log2 fold change, soluble protein after heating vs DMSO (PISA); higher = thermal stabilisation; K562 lysate, 10 uM; active = over 0.2 and 3.5 SD of the protein, either way, in both replicates (recomputed)
[1] = compound: CC(=O)c1cnc2ccc(-c3cc(Cl)c(O)c(Cl)c3)nc2c1N[C@H]1CC[C@H](CN(C)C)CC1
Summary of the method: (§1)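 Log-two fold change in thermal stability relative to solvent controls is reported from duplicates. For each sample, crude K562 extract from dounce-homogenised pellets in PBS pH 7.4 with 1 mM MgCl2, at 1 mg/mL protein, was treated with 10 μM compound for 30 min. Aliquots heated for 3 min across 48°C-58°C were pooled, brought to 0.5% NP-40 at 4°C and cleared at 21,000xg for 90 min. The supernatant was quantified by TMTpro 16plex LC-MS/MS with channel sums equalised.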

[2] = compound: CC(C)(C)Cn1c(N)nc2ccc(-c3[nH]c(C(C)(C)C)nc3-c3ccc(F)cc3)nc21 [ralimetinib]
Summary of the method: as §1

[3] = compound: CC(C)(O)CC(=O)NCCn1ccc2ncnc(Nc3ccc(Oc4cccc(C(F)(F)F)c4)c(Cl)c3)c21
Summary of the method: as §1

[4] = compound: CC(C)C1=C2N=C(C=C(N2N=C1)NCC3=CC=CC=C3)NCCCCCCN
Summary of the method: as §1

[5] = compound: CC1=C(C(CC(=O)N1)C2=CC=C(C=C2)C(F)(F)F)C(=O)NC3=C(C=C4C(=C3)C=NN4)F
Summary of the method: as §1

[6] = compound: CC1=C(C2=C(C=C1)C(=O)C3=CC=CC=C3N2CCCN)C
Summary of the method: as §1

[7] = compound: CC1=C(C=C(C=C1)NC(=O)C2=CC(=CC=C2)C(C)(C)C#N)NC3=CC4=C(C=C3)N=CN(C4=O)C
Summary of the method: as §1

[8] = compound: CC1=C(C=C(C=C1)NC(=O)C2=CC(=CC=C2)N(C)C)NC(=O)C3=CC=C(C=C3)O
Summary of the method: as §1

[9] = compound: CC1=CC=C(C=C1)SC2=C3C=C(SC3=CN=C2)C(=O)N
Summary of the method: as §1

[10] = compound: CCCS(=O)(=O)Nc1ccc(F)c(C(=O)c2c[nH]c3ncc(-c4ccc(Cl)cc4)cc23)c1F [vemurafenib]
Summary of the method: as §1

[11] = compound: CCCS(=O)(=O)Nc1ccc(F)c(C(=O)c2c[nH]c3ncc(Cl)cc23)c1F
Summary of the method: as §1

[12] = compound: CC[C@@H]1C(=O)N(C)c2cnc(Nc3ccc(C(=O)NC4CCN(C)CC4)cc3OC)nc2N1C1CCCC1
Summary of the method: as §1

[13] = compound: CC[C@@H]1C(=O)N(C)c2cnc(Nc3ccc(C(=O)N[C@H]4CC[C@H](N5CCN(CC6CC6)CC5)CC4)cc3OC)nc2N1C(C)C [volasertib]
Summary of the method: as §1

[14] = compound: CCn1c(C(=O)N(C2CC2)C2CC2)cc2c3c(ncn3C)c(Nc3cc(C)n(C)n3)nc21
Summary of the method: as §1

[15] = compound: CCn1cc(-c2ccnc3[nH]c(-c4cccc(CN(C)C)c4)cc23)c(-c2ccc(NC(=O)N(C)C)cc2)n1
Summary of the method: as §1

[16] = compound: CN1CCC(CNc2ccc3ncc(-c4cccc(OC(F)(F)F)c4)n3n2)CC1
Summary of the method: as §1

[17] = compound: CN1CCN(CCOc2cc(OC3CCOCC3)c3c(Nc4c(Cl)ccc5c4OCO5)ncnc3c2)CC1 [saracatinib]
Summary of the method: as §1

[18] = compound: CN1CCN(c2nc(C3=C(c4c[nH]c5ccccc45)C(=O)NC3=O)c3ccccc3n2)CC1 [sotrastaurin]
Summary of the method: as §1

[19] = compound: C=CC(=O)N1CCC[C@@H](n2nc(-c3ccc(Oc4ccccc4)cc3)c3c(N)ncnc32)C1 [ibrutinib]
Summary of the method: as §1

[20] = compound: CCN(CCCOc1ccc2c(Nc3cc(CC(=O)Nc4cccc(F)c4)[nH]n3)ncnc2c1)CCOP(=O)(O)O [barasertib]
Summary of the method: as §1

Measured: log2 fold change

TNKS (UniProt O95271)
UniProt O95271, sequence (O95271 whole entry, looked up): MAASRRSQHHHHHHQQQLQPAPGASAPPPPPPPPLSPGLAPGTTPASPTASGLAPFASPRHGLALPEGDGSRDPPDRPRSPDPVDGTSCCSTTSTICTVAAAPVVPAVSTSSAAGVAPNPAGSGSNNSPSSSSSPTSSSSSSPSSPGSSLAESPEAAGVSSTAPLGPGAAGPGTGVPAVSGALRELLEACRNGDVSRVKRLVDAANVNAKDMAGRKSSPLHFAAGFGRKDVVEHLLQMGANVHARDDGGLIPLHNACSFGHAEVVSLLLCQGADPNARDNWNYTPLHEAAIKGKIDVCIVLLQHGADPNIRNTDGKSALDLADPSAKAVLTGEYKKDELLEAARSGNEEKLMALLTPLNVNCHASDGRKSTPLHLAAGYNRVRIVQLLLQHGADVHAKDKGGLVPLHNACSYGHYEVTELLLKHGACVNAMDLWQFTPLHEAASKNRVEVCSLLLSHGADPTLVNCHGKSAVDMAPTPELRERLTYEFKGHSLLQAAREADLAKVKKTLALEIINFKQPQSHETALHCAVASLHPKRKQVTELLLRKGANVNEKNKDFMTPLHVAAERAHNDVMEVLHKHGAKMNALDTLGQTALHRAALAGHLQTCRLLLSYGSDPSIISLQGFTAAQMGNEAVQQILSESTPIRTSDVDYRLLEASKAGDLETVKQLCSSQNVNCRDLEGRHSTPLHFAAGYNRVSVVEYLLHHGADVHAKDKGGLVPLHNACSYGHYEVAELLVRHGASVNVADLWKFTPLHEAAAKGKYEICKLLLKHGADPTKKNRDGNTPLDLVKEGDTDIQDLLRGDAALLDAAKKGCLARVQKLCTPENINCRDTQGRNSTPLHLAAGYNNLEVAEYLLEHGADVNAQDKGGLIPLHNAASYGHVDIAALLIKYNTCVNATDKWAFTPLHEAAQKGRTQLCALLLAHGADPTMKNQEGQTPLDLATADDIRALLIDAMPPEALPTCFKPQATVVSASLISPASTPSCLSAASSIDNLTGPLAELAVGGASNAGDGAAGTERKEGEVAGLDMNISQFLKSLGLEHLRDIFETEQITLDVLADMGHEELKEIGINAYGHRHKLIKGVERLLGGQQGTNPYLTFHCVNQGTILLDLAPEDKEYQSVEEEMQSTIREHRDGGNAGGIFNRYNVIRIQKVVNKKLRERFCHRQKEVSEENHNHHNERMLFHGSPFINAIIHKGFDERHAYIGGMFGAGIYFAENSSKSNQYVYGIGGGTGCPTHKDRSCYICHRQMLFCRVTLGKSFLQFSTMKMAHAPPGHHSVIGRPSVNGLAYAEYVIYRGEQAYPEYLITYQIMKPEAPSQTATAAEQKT
inactive: [1] 0.038 | [2] -0.04 | [3] 0.022 | [4] -0.045 | [5] -0.001 | [6] -0.076 | [7] 0.004 | [8] 0.006 | [9] 0.124 | [10] -0.035 | [11] 0.124 | [12] 0.055 | [13] -0.11 | [14] 0.027 | [15] 0.207 | [16] -0.092 | [17] -0.007 | [18] 0.021

TJP1 (UniProt H0Y3R8)
inactive: [15] 0.048 | [16] -0.16

TUBA4A (UniProt C9JQ00)
inactive: [19] 0.125 | [20] 0.267 | [15] 0 | [16] -0.045

TSPAN3 (UniProt O60637)
active: [15] 0.663
inactive: [1] 0.008 | [2] -0.069 | [3] -0.025 | [4] 0.05 | [5] -0.173 | [6] -0.099 | [8] 0.135 | [9] -0.04 | [10] -0.075 | [11] -0.052 | [12] 0.01 | [13] 0.073 | [14] -0.222 | [16] -0.3 | [17] -0.038

TGFBR1 isoform 2 (UniProt P36897)
UniProt P36897, sequence (P36897 whole entry, looked up): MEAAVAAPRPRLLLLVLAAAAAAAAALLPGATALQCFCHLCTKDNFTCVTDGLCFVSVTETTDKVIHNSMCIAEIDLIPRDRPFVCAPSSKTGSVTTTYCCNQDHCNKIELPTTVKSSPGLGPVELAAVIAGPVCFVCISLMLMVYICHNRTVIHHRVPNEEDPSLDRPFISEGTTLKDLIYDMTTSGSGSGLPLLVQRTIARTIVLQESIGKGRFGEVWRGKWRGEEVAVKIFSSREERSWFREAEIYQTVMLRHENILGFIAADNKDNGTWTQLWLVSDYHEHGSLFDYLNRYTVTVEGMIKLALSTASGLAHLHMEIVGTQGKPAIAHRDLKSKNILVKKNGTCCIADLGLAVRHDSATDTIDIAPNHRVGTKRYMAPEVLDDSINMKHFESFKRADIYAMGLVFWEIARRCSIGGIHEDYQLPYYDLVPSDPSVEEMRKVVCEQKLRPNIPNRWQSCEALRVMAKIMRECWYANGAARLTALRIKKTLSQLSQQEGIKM
active: [17] 1.04
inactive: [4] -0.032 | [6] -0.043 | [12] -0.005

TMEM132A isoform 2 (UniProt Q24JP5)
inactive: [1] 0.676 | [2] 0.065 | [3] -0.194 | [4] 0.03 | [7] 0.05 | [8] 0.015 | [9] 0.019 | [11] 0.239 | [12] -0.078 | [13] -0.144 | [14] 0.028 | [15] 0.055 | [16] 0.3 | [18] 0.044

UBN1 (UniProt Q9NPG3)
UniProt Q9NPG3, sequence (Q9NPG3 whole entry, looked up): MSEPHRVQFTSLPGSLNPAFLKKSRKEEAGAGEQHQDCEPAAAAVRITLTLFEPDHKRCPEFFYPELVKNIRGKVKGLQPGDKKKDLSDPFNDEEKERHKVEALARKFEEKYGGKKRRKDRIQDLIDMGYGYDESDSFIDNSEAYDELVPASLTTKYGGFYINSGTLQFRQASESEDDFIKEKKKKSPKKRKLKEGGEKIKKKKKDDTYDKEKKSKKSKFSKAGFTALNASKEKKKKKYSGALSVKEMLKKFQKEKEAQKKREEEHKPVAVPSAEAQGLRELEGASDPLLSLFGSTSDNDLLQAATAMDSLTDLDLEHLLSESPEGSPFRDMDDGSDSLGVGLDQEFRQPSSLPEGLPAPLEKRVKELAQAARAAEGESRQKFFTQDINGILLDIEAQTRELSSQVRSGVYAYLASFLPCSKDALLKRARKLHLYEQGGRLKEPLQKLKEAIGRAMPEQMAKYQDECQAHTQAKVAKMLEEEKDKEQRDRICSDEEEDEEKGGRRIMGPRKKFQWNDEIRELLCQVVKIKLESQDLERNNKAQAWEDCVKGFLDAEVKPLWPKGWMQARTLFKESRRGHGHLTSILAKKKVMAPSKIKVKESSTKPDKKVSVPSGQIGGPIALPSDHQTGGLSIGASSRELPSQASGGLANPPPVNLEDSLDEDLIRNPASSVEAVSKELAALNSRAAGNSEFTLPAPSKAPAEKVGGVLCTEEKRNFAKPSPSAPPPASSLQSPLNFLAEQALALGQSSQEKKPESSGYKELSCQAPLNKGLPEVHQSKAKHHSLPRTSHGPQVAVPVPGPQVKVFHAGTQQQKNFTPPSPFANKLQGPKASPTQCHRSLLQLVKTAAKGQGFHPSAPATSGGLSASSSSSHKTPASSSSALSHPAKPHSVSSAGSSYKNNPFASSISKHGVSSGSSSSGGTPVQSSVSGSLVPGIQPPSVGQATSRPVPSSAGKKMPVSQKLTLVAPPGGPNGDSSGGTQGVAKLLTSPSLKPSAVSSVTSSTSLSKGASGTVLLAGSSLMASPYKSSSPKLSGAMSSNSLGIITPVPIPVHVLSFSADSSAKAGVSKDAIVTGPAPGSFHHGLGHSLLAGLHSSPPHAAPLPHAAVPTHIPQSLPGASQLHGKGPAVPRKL
inactive: [1] 0.015 | [6] 0.03 | [7] 0.066 | [9] 0.081 | [10] -0.053 | [11] -0.069 | [12] 0.1 | [13] 0.005 | [15] -0.127 | [16] 0.057 | [17] 0.04 | [18] 0.133

UBAP2 (UniProt Q5JV08)
inactive: [5] -0.097

UBAP2, A0A0D9SFI5
inactive: [7] 0.035 | [18] 0.007

TLE3 (UniProt H0YL70)
inactive: [6] 0.004 | [17] 0.152

TM2D3 (UniProt Q9BRN9)
active: [15] -0.934
inactive: [19] 0.02 | [2] -0.14 | [3] -0.157 | [4] -0.201 | [8] 0.07 | [20] -0.105 | [12] -0.079 | [14] 0.199 | [16] 0.444

TCF3 isoform 2 (UniProt P15923)
UniProt P15923, sequence (P15923 whole entry, looked up): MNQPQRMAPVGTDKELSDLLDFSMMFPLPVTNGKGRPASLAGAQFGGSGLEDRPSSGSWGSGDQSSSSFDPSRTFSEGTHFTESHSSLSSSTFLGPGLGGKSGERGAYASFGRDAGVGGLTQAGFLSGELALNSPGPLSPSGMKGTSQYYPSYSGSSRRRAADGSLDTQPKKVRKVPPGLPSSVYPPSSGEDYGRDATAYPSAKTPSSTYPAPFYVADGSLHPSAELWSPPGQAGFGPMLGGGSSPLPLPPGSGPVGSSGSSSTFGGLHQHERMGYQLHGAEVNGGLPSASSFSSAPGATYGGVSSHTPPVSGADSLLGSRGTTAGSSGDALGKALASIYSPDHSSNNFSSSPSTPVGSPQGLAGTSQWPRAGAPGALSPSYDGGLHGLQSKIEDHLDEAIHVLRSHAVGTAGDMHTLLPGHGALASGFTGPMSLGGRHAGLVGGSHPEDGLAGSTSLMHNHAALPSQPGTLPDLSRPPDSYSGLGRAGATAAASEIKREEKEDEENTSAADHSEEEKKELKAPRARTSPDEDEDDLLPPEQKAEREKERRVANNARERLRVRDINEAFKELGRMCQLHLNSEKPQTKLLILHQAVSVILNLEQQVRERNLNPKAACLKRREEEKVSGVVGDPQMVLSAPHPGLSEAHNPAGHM
inactive: [2] -0.118 | [3] -0.103 | [4] 0.046 | [7] -0.1 | [8] 0.118 | [14] 0.065 | [18] 0.043

UBAP2L (UniProt F8W726)
inactive: [1] 0.275 | [9] -0.025 | [10] 0.094 | [11] -0.031 | [13] -0.018 | [18] -0.052
active: [7] -0.547

TPD52L2 isoform 3 (UniProt O43399)
inactive: [19] 0.288 | [2] 0.167 | [3] -0.038 | [4] 0.017 | [5] -0.007 | [8] 0.107 | [20] 0.026 | [14] -0.028 | [15] -0.141 | [16] 0.135

TRAF7 (UniProt Q6Q0C0)
inactive: [2] 0.046 | [3] -0.091 | [5] 0.023 | [6] -0.022 | [7] 0.07 | [8] -0.031 | [10] -0.07 | [12] 0.053 | [14] 0.012 | [15] -0.065 | [16] 0.191 | [17] 0.132 | [18] -0.044

UCP2 (UniProt P55851)
inactive: [2] 0.091 | [3] -0.081 | [5] 0.073 | [7] -0.045 | [8] -0.1 | [10] 0.09 | [14] -0.024 | [18] -0.001

TMC1 (UniProt Q8TDI8)
inactive: [1] -0.016 | [2] 0.156 | [3] -0.185 | [4] 0.204 | [5] -0.034 | [7] -0.104 | [8] 0.017 | [9] -0.045 | [10] 0.089 | [11] -0.02 | [12] -0.164 | [13] -0.021 | [14] -0.059 | [18] 0.141

TEC (UniProt P42680)
inactive: [1] -0.096 | [5] -0.023 | [9] 0.143 | [10] -0.081 | [11] -0.119 | [12] -0.054 | [13] 0.14

TFPI isoform 2 (UniProt P10646)
UniProt P10646, sequence (P10646 whole entry, looked up): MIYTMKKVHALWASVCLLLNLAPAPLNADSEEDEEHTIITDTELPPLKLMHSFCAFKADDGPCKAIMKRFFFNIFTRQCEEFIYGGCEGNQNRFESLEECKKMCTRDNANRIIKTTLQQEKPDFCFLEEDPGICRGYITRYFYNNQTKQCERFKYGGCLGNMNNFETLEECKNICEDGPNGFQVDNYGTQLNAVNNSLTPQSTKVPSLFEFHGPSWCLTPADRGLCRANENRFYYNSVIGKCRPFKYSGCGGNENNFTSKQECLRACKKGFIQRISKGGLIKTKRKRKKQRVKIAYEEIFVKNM
inactive: [7] -0.034 | [10] 0 | [18] -0.011

TCF3 (UniProt X6REB3)
inactive: [10] 0.075 | [15] 0 | [16] 0.128

TEDC1 (UniProt Q86SX3)
inactive: [1] -0.023 | [2] -0.049 | [3] -0.001 | [4] -0.066 | [5] 0 | [6] -0.033 | [7] -0.018 | [8] 0.082 | [9] -0.024 | [11] 0.103 | [12] 0.106 | [13] -0.041 | [14] 0.019 | [17] -0.02 | [18] -0.037

TRPM4 (UniProt Q8TD43)
inactive: [19] 0.099 | [2] -0.021 | [3] -0.063 | [4] -0.325 | [6] -0.055 | [7] 0.116 | [8] 0.05 | [20] 0.456 | [14] 0.066 | [15] -0.598 | [16] 0.156 | [17] 0.044 | [18] 0.11

UBIAD1 (UniProt Q9Y5Z9)
UniProt Q9Y5Z9, sequence (Q9Y5Z9 whole entry, looked up): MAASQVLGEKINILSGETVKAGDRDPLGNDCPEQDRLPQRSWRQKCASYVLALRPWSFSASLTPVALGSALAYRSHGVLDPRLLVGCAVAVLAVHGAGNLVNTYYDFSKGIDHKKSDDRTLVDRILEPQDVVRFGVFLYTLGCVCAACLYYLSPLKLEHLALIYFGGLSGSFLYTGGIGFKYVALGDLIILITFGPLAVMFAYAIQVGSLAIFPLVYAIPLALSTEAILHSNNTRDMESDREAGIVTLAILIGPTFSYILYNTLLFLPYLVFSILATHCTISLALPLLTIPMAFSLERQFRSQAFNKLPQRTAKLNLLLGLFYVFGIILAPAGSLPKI
inactive: [1] -0.012 | [2] 0.01 | [3] 0.007 | [4] 0.067 | [5] -0.159 | [6] -0.049 | [7] 0.088 | [8] 0.012 | [9] 0.009 | [10] -0.004 | [11] 0.043 | [12] 0.005 | [13] 0.046 | [14] -0.083 | [15] 0.045 | [16] -0.335 | [17] -0.036 | [18] -0.079

UBAP2L isoform 1 (UniProt Q14157)
active: [7] -0.833
inactive: [19] -0.075 | [2] -0.306 | [3] -0.123 | [5] 0.114 | [8] -0.161 | [20] 0.001 | [14] 0.207 | [18] -0.105

TRIM3 (UniProt O75382)
UniProt O75382, sequence (O75382 whole entry, looked up): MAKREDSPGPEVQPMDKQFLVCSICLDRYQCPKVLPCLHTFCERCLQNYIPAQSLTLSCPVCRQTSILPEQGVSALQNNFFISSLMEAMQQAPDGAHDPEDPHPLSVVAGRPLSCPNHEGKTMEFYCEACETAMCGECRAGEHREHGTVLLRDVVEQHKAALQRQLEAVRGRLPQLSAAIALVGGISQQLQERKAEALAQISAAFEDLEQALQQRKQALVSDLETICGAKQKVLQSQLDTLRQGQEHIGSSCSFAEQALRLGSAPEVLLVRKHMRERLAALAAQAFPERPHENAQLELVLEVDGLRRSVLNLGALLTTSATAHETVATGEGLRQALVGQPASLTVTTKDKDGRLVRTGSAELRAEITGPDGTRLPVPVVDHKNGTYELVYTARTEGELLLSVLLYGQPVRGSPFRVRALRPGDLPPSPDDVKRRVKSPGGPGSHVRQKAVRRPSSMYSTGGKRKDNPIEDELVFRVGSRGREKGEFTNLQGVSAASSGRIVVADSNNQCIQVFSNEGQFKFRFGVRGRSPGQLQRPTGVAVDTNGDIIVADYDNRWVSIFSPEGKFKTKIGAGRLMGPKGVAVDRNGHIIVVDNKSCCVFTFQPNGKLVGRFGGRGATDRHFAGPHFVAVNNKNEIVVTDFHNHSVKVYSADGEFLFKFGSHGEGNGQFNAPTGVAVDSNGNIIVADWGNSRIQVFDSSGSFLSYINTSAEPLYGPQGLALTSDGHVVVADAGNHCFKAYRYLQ
inactive: [1] -0.06 | [4] -0.09 | [9] 0.048 | [10] 0.13 | [11] -0.085 | [12] -0.029 | [13] 0.09

U2AF1L5 (UniProt P0DN76)
inactive: [1] -0.047 | [2] -0.019 | [3] 0.001 | [4] 0.069 | [5] -0.008 | [6] -0.003 | [8] 0.143 | [9] 0.011 | [11] -0.013 | [12] 0.027 | [13] -0.036 | [14] 0.015 | [16] 0.389 | [17] -0.007
active: [15] -1.21

TMPO isoform 2 (UniProt P42167)
inactive: [19] -0.108 | [6] -0.006 | [10] 0.08 | [20] 0.185 | [12] 0.075 | [17] 0.044

TCF4 (UniProt P15884)
inactive: [1] -0.285 | [2] -0.069 | [3] 0.005 | [5] 0.007 | [6] -0.019 | [7] -0.056 | [8] 0.003 | [9] -0.035 | [11] -0.015 | [12] -0.017 | [13] 0.126 | [14] 0.008 | [15] -0.011 | [16] 0.03 | [17] 0.021 | [18] -0.017

TXNRD2 isoform 3 (UniProt Q9NNW7)
inactive: [2] -0.018 | [3] -0.323 | [4] -0.303 | [8] 0.079 | [14] -0.081
